Measurements from ChEMBL document CHEMBL1857833, “Screening and optimization of specific chemical series against human African Trypanosomiasis (HAT)”.
Hit rate of the full screen: of about 4,400 compounds, about 390 (8.9%) showed an effect of 50% or more. What follows is part of a selection rich in strong results, with near analogues and random picks from the rest.

System: Trypanosoma brucei
Test: DNDI: Inhibition of Human African Trypanosomiasis, SBRI 427, in vitro at 2 ug.mL-1
Assay type: functional

| SMILES | % inhibition [%] |
| --- | --- |
| Fc1ccc(-c2nc(CNC3CCc4ccccc43)co2)cc1 (stereo not drawn) | 28 |
| COC(=O)C1CCN(/C(=N\O)c2cccnc2OCC(F)(F)F)CC1 | 12 |
| CCOc1ccccc1-c1nc(CN2CCC3(CC2)OCCO3)co1 | 1 |
| CC(C)Oc1ccccc1Oc1ncccc1/C(=N/O)NCC1CCCO1 (stereo not drawn) | -11 |
| O/N=C(/c1ccc(Oc2cc(Cl)ccc2Cl)nc1)N1CCN(C2CCCC2)CC1 | 22 |
| N/C(=N\O)c1cccnc1OCc1cccc(F)c1 | -4 |
| CCC(CC)N/C(=N\O)c1ccc(C)nc1Oc1ccc(C)cc1OC | 100 |
| Cc1ccc(Oc2nc(C)ccc2/C(=N/O)N(C)C2CCCCC2)c(C)c1 | 18 |
| CCOc1ccccc1-c1nc(CN2CCCCCC2)co1 | 7 |
| CC(C)CN/C(=N\O)c1ccc(Oc2ccc3oc4ccccc4c3c2)nc1 | 11 |
| CCOc1ccccc1-c1nc(CN2CC[C@@H]3CCCC[C@@H]3C2)co1 | 16 |
| CCCCN(CC#N)Cc1coc(-c2ccc(OC)cc2)n1 | 1 |
| Cc1ccc(CN/C(=N\O)c2cccnc2Oc2c(F)cccc2F)o1 | 0 |
| O/N=C(/c1cccnc1OCc1ccccc1F)n1ccnc1 | -10 |
| CSc1ccc(Oc2cc(/C(=N/O)NC3CCCCC3)ccn2)cc1 | 21 |
| CC(C)(C)COc1ncccc1/C(=N/O)NCC1CCCCC1 | -1 |
| O/N=C(\NCc1ccncc1)c1ccc(Oc2c(F)c(F)cc(F)c2F)nc1 | 6 |
| Clc1ccccc1-c1nc(CN2CCN(c3ccccn3)CC2)co1 | 4 |
| Cc1ccc(/C(=N/O)NC2CCC(C)CC2)c(OCc2ccccn2)n1 (stereo not drawn) | 100 |
| COc1ccc(Oc2cc(/C(=N/O)Nc3ccccc3)ccn2)cc1 | 15 |
| c1ccc(CNCc2coc(-c3cccc4ccccc34)n2)cc1 | 8 |
| CC(C)c1ccc(N/C(=N\O)c2cccnc2Oc2ccc(Cl)cc2)cc1 | 11 |
| O=C(c1ccco1)N1CCN(Cc2coc(-c3ccc(Cl)cc3Cl)n2)CC1 | 21 |

| SMILES | % inhibition [%] |
| --- | --- |
| O/N=C(\NC1CCCC1)c1ccc(Oc2c(F)c(F)cc(F)c2F)nc1 | 99 |
| COc1ccc(Oc2nc(C)ccc2/C(=N/O)NCc2ccccc2F)cc1 | -6 |
| Brc1ccccc1-c1nc(CNC2CCN(Cc3ccccc3)C2)co1 (stereo not drawn) | -6 |
| CC1CCCN1/C(=N\O)c1cccnc1Oc1ccc(Cl)cc1 (stereo not drawn) | -13 |
| COc1cccc(CN/C(=N\O)c2ccc(Oc3ccc4oc5ccccc5c4c3)nc2)c1 | 16 |
| Cc1ccc2cccc(Oc3ccc(/C(=N/O)NC4CCCCC4)cn3)c2n1 | 99 |
| COc1ccc(Oc2ncccc2/C(=N/O)NC2CCCCC2)cc1 | 98 |
| CCCN/C(=N\O)c1cccnc1Oc1ccccc1 | 8 |
| Cc1cc(C)cc(Oc2nc(C)ccc2/C(=N/O)Nc2ccc(C(C)C)cc2)c1 | 0 |
| Cc1cccc(Oc2nc(C)ccc2/C(=N/O)N2Cc3ccccc3C2)c1 | 3 |
| COCCN/C(=N\O)c1cccnc1Oc1ccc(C(C)C)cc1 | 97 |
| CCOc1ccccc1CN/C(=N\O)c1ccnc(Oc2ccc(F)c(F)c2)c1 | 13 |
| Cc1cc(C)cc(CN/C(=N\O)c2ccc(Oc3cccc(C)c3)nc2)c1 | 19 |
| CCc1ccc(Oc2ccc(/C(=N/O)Nc3ccccc3)cn2)cc1 | 17 |
| Cc1ccc(Oc2ncccc2/C(N)=N/O)c2c1CCC2 | 9 |
| Cc1cn(/C(=N\O)c2ccc(C)nc2Oc2cccc(F)c2)cn1 | 0 |
| FC(F)(F)Oc1ccc(CNCc2coc(-c3ccc(Br)cc3)n2)cc1 | 8 |
| Clc1ccc(-c2nc(Cn3cnc(-c4ccccc4)c3)co2)c(Cl)c1 | 7 |
| O/N=C(\NCc1ccccn1)c1ccnc(Oc2cccc(F)c2)c1 | -2 |
| CN(/C(=N\O)c1ccnc(Oc2cccc3c2CCCC3)c1)C1CCCCC1 | 14 |
| CCCCN(CCC#N)Cc1coc(-c2ccc(C)cc2)n1 | -2 |
| COc1ccc(CNCc2coc(-c3ccccc3Br)n2)c(OC)c1 | -13 |
| O/N=C(/c1cccnc1OCc1ccccc1F)N1CCCc2ccccc21 | -20 |

| SMILES | % inhibition [%] |
| --- | --- |
| CC1CCC(N/C(=N\O)c2ccc(Oc3ccc(F)cc3)nc2)CC1 (stereo not drawn) | 16 |
| COc1ccc(-c2nc(CN3CCC(N4CCCC4)CC3)co2)cc1 | -12 |
| CCOc1cccc(Oc2ncccc2/C(N)=N/O)c1 | 10 |
| O/N=C(\NC1CC1)c1cccnc1Oc1ccccc1F | 78 |
| COc1cc(-c2nc(CN3CCCc4ccccc43)co2)cc(OC)c1OC | 6 |
| O/N=C(\NCC1CCCCC1)c1ccc(Oc2cc(Cl)ccc2Cl)nc1 | 76 |
| COc1cc2c(cc1OC)C(C(C)C)N(Cc1coc(-c3ccc(F)cc3)n1)CC2 (stereo not drawn) | 5 |
| CC1CCCC(NCc2coc(-c3ccccc3Br)n2)C1C (stereo not drawn) | 98 |
| COc1cc(-c2nc(CNCc3cccc4ccccc34)co2)cc(OC)c1OC | 0 |
| Cc1ccc(/C(=N/O)N2CCCc3ccccc32)c(Oc2ccc(F)c(F)c2)n1 | 21 |
| O/N=C(\NCC1CC1)c1cccnc1Oc1ccc(F)cc1 | 97 |
| Cc1ccc(/C(=N/O)NCc2ccccn2)c(OCc2cccc(F)c2)n1 | -1 |
| CSc1ccc(Oc2nc(C)ccc2/C(=N/O)NCC(C)(C)C)cc1 | -6 |
| O/N=C(\NCc1ccccc1F)c1cccnc1OCC(F)(F)F | -12 |
| O/N=C(\NCc1cccnc1)c1cccnc1Oc1ccc(F)cc1Cl | 14 |
| CC1CCCN1/C(=N\O)c1cccnc1Oc1ccc(F)cc1 (stereo not drawn) | 2 |
| COc1ccc(-c2nc(CN(C)C3CCN(Cc4ccccc4)C3)co2)cc1 (stereo not drawn) | -9 |
| Cc1ccccc1-c1nc(CNC(C)C2CCCCC2)co1 (stereo not drawn) | 23 |
| COCCN(CCOC)Cc1coc(-c2ccc(Cl)cc2Cl)n1 | 6 |
| CC(C)N/C(=N\O)c1cccnc1Oc1ccc2ccccc2c1 | 21 |
| CC(C)c1ccc(Oc2ncccc2/C(=N/O)NCc2ccncc2)cc1 | 1 |
| Brc1ccccc1-c1nc(CNCCN2CCCCC2)co1 | -1 |
